Data reported in PubChem BioAssay (EPA / NIEHS).
Inconclusive results are not listed. Where a structure was tested more than once in an assay, its records may differ in their call. Activity calls are given as the source filed them. The calls were made as follows: active = hit-call score of the fitted dose curve at least 0.9, where 1 is the maximum; inconclusive = response in the unintended direction; inactive = score below 0.9.

Molecular target: human Vitamin D Receptor (VDR), VDR (gene 7421) (UniProt P11473)
Sequence (P11473 whole entry, looked up): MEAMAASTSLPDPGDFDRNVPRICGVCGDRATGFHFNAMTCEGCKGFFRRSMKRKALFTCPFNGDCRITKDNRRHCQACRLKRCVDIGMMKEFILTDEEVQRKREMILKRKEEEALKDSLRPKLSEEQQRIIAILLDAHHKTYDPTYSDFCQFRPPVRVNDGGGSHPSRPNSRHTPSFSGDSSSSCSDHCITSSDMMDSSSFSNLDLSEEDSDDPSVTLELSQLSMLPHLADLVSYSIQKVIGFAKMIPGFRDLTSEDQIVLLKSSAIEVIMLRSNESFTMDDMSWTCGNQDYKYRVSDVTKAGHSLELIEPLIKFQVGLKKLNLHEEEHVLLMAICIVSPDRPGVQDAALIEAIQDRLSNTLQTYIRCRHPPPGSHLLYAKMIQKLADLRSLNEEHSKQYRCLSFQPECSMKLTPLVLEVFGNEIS
Assay: ATG_VDR_TRANS: Attagene TRANS-FACTORIAL HepG2 Assay for human Vitamin D Receptor (VDR) (AID 2283022)
Protocol: ATG_TRANS is a cell-based, multiplexed-readout assay that uses HepG2, a human liver cell line, with measurements taken at 24 hours after chemical dosing in a 24-well plate.ATG_VDR_TRANS is one of 30 assay component(s) measured or calculated from the ATG_TRANS assay. It is designed to make measurements of mRNA induction, a form of inducible reporter, as detected with fluorescence intensity signals by Reverse transcription polymerase chain reaction (RT-PCR) and Capillary electrophoresis technology.Data from the assay component ATG_VDR_TRANS was analyzed into 1 assay endpoint. This assay endpoint, ATG_VDR_TRANS, was analyzed in the positive analysis fitting direction relative to DMSO as the negative control and baseline of activity. Using a type of inducible reporter, measures of mRNA for gain-of-signal activity can be used to understand the reporter gene at the transcription factor-level as they relate to the gene VDR. Furthermore, this assay endpoint can be referred to as a primary readout, because this assay has produced multiple assay endpoints where this one serves a reporter gene function. To generalize the intended target to other relatable targets, this assay endpoint is annotated to the nuclear receptor intended target family, where the subfamily is non-steroidal.
Human liver HepG2 cells are transiently transfected with multiple reporter transcription units (MRTUs) in 6-well plates using FuGene 6 reagent (Roche; 3 ml FuGene/1 mg DNA). The MRTU constructs are regulated by a cis-regulating element (promoter). […] A major difference between the CIS and TRANS system is that in CIS activities of endogenous TFs are measured, whereas the TRANS assay evaluates changes in activities of exogenous, chimeric NR-Gal4 proteins. […] At the end of 24 hour incubation, total RNA was isolated using TriZol reagent (Invitrogen). The isolated RNA is then reverse-transcribed using oligo(dT) primer and Mo-MLV reverse transcriptase (Invitrogen) with DNAse I (Ambion) treatment for 30 min. The one-tenth of the produced cDNA was amplified by PCR using Taq DNA polymerase (Invitrogen) and two reporter sequence-specific primers. The PCR products were fluorescently labeled by primer extension with 6-arboxyfluorescein (6-FAM) 5'-labeled reporter sequence-specific primer (2 min at 95 C, 20 s at 68 C and 10 min at 72 C) and these products were digested with 5U of HpaI (New England Biolabs) for 2h at 37 C. The fragments were purified using Qiaquick PCR columns (Qiagen), analyzed on an ABI 3130xL genetic analyzer (Applied Biosystems) with peak positions identified by using a set of X-rhodamine (ROX)-labeled MapMarker1000 molecular weight standards (BioVentures). The raw capillary electrophoresis data was processed using Attagraph software (Attagene).

Structure (SMILES)	outcome	AC50
O=S(=O)(O)C(F)(F)C(F)(F)C(F)(F)C(F)(F)C(F)(F)C(F)(F)F	inactive	–
Cc1cc(-c2ccc(N)c(C)c2)ccc1N	inactive	–
CN(C)CCO	inactive	–
CC(C)(O)C(=O)Nc1ccc([N+](=O)[O-])c(C(F)(F)F)c1	inactive	–
CC(c1ccc(O)cc1)(c1ccc(O)cc1)c1ccc(O)cc1	–	17.7 µM (active)
COS(=O)(=O)OC	inactive	–
Clc1ccc(Cl)cc1	inactive	–
CCC(C)(CC)c1cc(NC(=O)c2c(OC)cccc2OC)on1	inactive	–
Cc1cc2c3c(c1)C(c1ccccc1)=N[C@@H](NC(=O)c1ccncc1)C(=O)N3CC2	inactive	–
CCC(=O)O[C@H]1CC[C@H]2[C@@H]3CCC4=CC(=O)CC[C@]4(C)[C@H]3CC[C@]12C	inactive	–
CCNc1nc(NC(C)C)nc(SC)n1	inactive	–
ClC1=C(Cl)[C@]2(Cl)[C@@H]3[C@@H](Cl)[C@H]4O[C@H]4[C@@H]3C1(Cl)C2(Cl)Cl	inactive	–
Oc1c(Cl)c(Cl)c(Cl)c(Cl)c1Cl	inactive	9.71 µM (active)
Cc1cccc([N+](=O)[O-])c1	inactive	–
Clc1ccc(C(c2ccccc2Cl)C(Cl)(Cl)Cl)cc1 (stereo not given)	inactive	–
Nc1ccc(-c2ccc(N)cc2)cc1	inactive	–
CO/C=C(/C(=O)OC)c1ccccc1COc1cccc(C(F)(F)F)n1	inactive	–
C[C@]12CCC(=O)C=C1CC[C@@H]1[C@@H]2CC[C@@]2(C)[C@H]1CC[C@]2(C)O	inactive	–
O=C(N[C@H]1CN2CCC1CC2)c1cc2ccoc2cn1	inactive	–
Cc1ccccc1[N+](=O)[O-]	inactive	–

Structure (SMILES)	outcome	AC50
Sc1ccccc1	inactive	–
c1cc2ccc3cccc4ccc(c1)c2c34	inactive	–
Oc1ccc(C(c2ccc(O)cc2)(C(F)(F)F)C(F)(F)F)cc1	inactive	–
Cc1ccccc1O	inactive	–
COc1ccc(O)c(C(C)(C)C)c1	inactive	–
C=CC(N)=O	inactive	–
ClC1=C(Cl)[C@]2(Cl)[C@@H]3[C@@H]4C[C@@H]([C@H]5O[C@@H]45)[C@@H]3[C@@]1(Cl)C2(Cl)Cl	inactive	–
CCOP(=S)(OCC)SCSC(C)(C)C	inactive	–
CCCCCCCCCc1ccc(O)cc1	inactive	–
CC(C)(c1ccccc1)c1ccc(O)cc1	inactive	–
CCSC(=O)N(CC)C1CCCCC1	inactive	–
C1CC2OC2CC1C1CO1 (stereo not given)	inactive	–
O=S(=O)(O)C(F)(F)C(F)(F)C(F)(F)C(F)(F)F	inactive	–
Cc1ccccc1CO[C@@H]1C[C@@]2(C(C)C)CC[C@]1(C)O2	inactive	–
ClC1=C(Cl)[C@]2(Cl)[C@@H]3[C@H]4C[C@H]([C@@H]5O[C@H]45)[C@@H]3[C@@]1(Cl)C2(Cl)Cl	inactive	–
O=C(O)C(F)(F)C(F)(F)C(F)(F)C(F)(F)C(F)(F)C(F)(F)C(F)(F)C(F)(F)F	inactive	–
C=CC(=O)NCNC(=O)C=C	inactive	–
CC#Cc1cc(C)nc(Nc2ccccc2)n1	inactive	–
Cc1cc(O)ccc1Cl	inactive	–
